From PubChem BioAssay
VDR inh: Inhibitors of the vitamin D receptor (VDR): qHTS. Vitamin D3 receptor (Homo sapiens), P11473. VDR-SRC2-3 peptide fluorescence polarization, 2 h. Potency, µM, actives largely listed as inhibitors. 400,000 compounds, 0.93% hits. AID 504847, 2011
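Measured by FP: displacement of SRC2-3 coactivator peptide from VDR by library compounds, following a two-hour ambient incubation.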
TDP1 inh: qHTS Assay for Inhibitors of Tyrosyl-DNA Phosphodiesterase (TDP1); recombinant TDP1, AlphaScreen DNA substrate cleavage; Tyrosyl-DNA phosphodiesterase 1 (Homo sapiens), Q9NUW8; Potency, µM (highest dose often 130 µM), usual class: inhibitors; 350,000 compounds, 0.28% hits; AID 485290, 2010; further: nearly all actives have a fitted effect of over 40% in size
Target sequence (Q9NUW8 whole entry, looked up): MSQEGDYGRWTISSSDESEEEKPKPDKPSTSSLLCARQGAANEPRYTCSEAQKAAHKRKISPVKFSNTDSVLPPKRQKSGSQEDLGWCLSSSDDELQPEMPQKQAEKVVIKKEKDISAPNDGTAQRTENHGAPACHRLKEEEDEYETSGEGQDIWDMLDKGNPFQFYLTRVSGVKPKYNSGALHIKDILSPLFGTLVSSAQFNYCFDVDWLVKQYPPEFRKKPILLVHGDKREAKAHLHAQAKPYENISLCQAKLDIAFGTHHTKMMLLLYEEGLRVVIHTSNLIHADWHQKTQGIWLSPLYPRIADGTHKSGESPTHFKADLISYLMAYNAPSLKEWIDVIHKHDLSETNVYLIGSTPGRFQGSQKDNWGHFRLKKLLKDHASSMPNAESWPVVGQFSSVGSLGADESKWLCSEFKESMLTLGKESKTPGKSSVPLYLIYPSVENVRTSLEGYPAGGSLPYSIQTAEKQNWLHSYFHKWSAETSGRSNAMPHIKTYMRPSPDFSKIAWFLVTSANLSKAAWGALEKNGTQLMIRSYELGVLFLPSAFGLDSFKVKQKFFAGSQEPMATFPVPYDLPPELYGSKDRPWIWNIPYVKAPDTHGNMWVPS
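Tdp1 1 nM final; 15 min RT w/ cpd; substrate 15 nM, 5 min; beads 10 ug/ml, 10 min; AlphaScreen read. Neg ctrl: no enzyme.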
KAT2A inh: qHTS Assay for Inhibitors of GCN5L2; Histone acetyltransferase KAT2A (Homo sapiens), Q92830; GCN5L2 HAT assay, ThioGlo1 CoA-SH fluorescence; Potency, µM (highest dose often 58.9 µM), usual class: inhibitors; 390,000 compounds, 0.21% hits; AID 504327, 2011
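Titration-based screen in which CoA formation is detected via maleimide probe ThioGlo1 (50uM) turning fluorescent on thiol reaction; substrates H3(1-25) 75uM and acetyl-CoA 70uM, GCN5L2 20nM, 20 min incubation at room temperature.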
PLK1 PBD inh: qHTS for Inhibitors of PLK1-PDB (polo-like kinase 1 - polo-box domain): Primary Screen; Serine/threonine-protein kinase PLK1 (Homo sapiens), P53350; Plk1 PBD binding of FITC phosphopeptide, fluorescence polarization; Potency, µM, hits mostly inhibitors; 360,000 compounds, 2.8% hits; AID 720504, 2013; further: series mostly up to about 57 µM; nearly all actives have a fitted effect of over 65% in size
DT40 TDP1 no CPT: qHTS for Inhibitors of human tyrosyl-DNA phosphodiesterase 1 (TDP1): qHTS in cells in absence of CPT. DT40 Tdp1-/- hTDP1 cells, no CPT, ATP luminescence, 48 h. AID 686978, 2013. Potency, µM (series often up to 46.2 µM), hits mostly inhibitors. 420,000 compounds, 15% hits; further: nearly all actives have a fitted effect of over 55% in size
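Growth of hTDP1-complemented DT40 Tdp1-knockout cells is measured by ATP luminescence after at least 48 hr compound exposure at 37 °C, with DMSO substituting for the 20 nM CPT used in the parallel screen.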
DT40 TDP1 CPT: qHTS for Inhibitors of human tyrosyl-DNA phosphodiesterase 1 (TDP1): qHTS in cells in presence of CPT. chicken DT40 Tdp1-/-;hTDP1 cells + 20 nM CPT, ATP luminescence, 48 h. Potency, µM (series often up to 46.2 µM), actives largely listed as inhibitors. 420,000 compounds, 12% hits; further: nearly all actives have a fitted effect of over 55% in size
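Chicken DT40 Tdp1-/- cells complemented with human TDP1, 400 cells/well, exposed to compounds plus 20 nM camptothecin for at least 48 h at 37 C; viability read as ATP content by CellTiter-Glo luminescence.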
Of the large screens only hits and unclear results are named; the others gave an inactive call. Sampled rows, rich in hits. Any-hit rate of the full collection: about 18%. The call rests on the fitted dose curve; in most records, active means well fitted curve in the direction sought with a large enough effect; inconclusive means small, poorly fitted or top-dose-only effect, or another doubt; inactive means no such curve, though single readings can be large; an effect the other way counts as inactive or inconclusive.

CCc1ccc(CNC(=O)CCSCc2ccccc2F)cc1	none (no result: PLK1 PBD inh)
COCOCCn1cc(CN2CCS(=O)(=O)N(Cc3ccc(-c4ccc(C)cc4)cc3)C(C)C2=O)nn1 (configuration not stated)	DT40 TDP1 no CPT 15µM, DT40 TDP1 CPT inconclusive (no result: VDR inh, TDP1 inh, KAT2A inh)
Cc1cc(C)nc(NS(=O)(=O)c2ccc(NC(=O)COc3ccccc3)cc2)n1	none
CN(C)CCCN(C(=O)c1cc(-c2cccs2)nc2ccccc12)c1nc2ccc(F)cc2s1	DT40 TDP1 no CPT 13µM, DT40 TDP1 CPT 23µM
Cc1oc2cc([N+](=O)[O-])c(O)c([N+](=O)[O-])c2c1C(=O)c1ccc(Cl)cc1	KAT2A inh inconclusive, PLK1 PBD inh inconclusive, DT40 TDP1 no CPT inconclusive, DT40 TDP1 CPT 23.1µM
CCO[C@H]1OC(C(=O)N2CCN(Cc3ccccc3)CC2)=C[C@@H](c2coc3ccccc3c2=O)[C@@H]1CCCO	DT40 TDP1 no CPT 23µM, DT40 TDP1 CPT 26µM
COc1cc2c(=O)c(S(=O)(=O)c3ccc(C)cc3)cn(Cc3cccc(C)c3)c2cc1OC	DT40 TDP1 no CPT 16µM, DT40 TDP1 CPT 16µM (no result: PLK1 PBD inh)
CNC(=O)C(N)CSC(C)C1=C(C)c2cc3[n-]c(cc4nc(cc5[n-]c(cc1n2)c(C)c5CCC(=O)O)C(CCC(=O)O)=C4C)c(C)c3C(C)SCC(N)C(=O)NC.[Fe+2] (configuration not stated)	none (no result: TDP1 inh, PLK1 PBD inh, DT40 TDP1 no CPT, DT40 TDP1 CPT)
CCN1C(=O)/C(=C/C=C2/Sc3ccccc3N2CCO)SC1=S	VDR inh inconclusive, DT40 TDP1 no CPT inconclusive, DT40 TDP1 CPT inconclusive
CCOc1ccc(C2CC(c3ccc(F)cc3)n3ncnc3N2)cc1 (configuration not stated)	DT40 TDP1 no CPT 21µM, DT40 TDP1 CPT inconclusive
COc1ccccc1N1CCN(c2ncccc2-c2nc(-c3ccc(Cl)cc3)no2)CC1	DT40 TDP1 no CPT inconclusive, DT40 TDP1 CPT inconclusive (no result: PLK1 PBD inh)
CCOC(=O)C1=C(N)Oc2cc(O)ccc2C1c1ccccc1 (configuration not stated)	DT40 TDP1 no CPT inconclusive, DT40 TDP1 CPT inconclusive (no result: TDP1 inh)
CCOc1ccc(-n2ccnc2SCC(=O)Nc2ccc3c(c2)OCO3)cc1	none (no result: PLK1 PBD inh)
Cc1ccc(N(C)S(=O)(=O)c2c(C)noc2/C=C/N(C)C)cc1	DT40 TDP1 no CPT inconclusive, DT40 TDP1 CPT 18µM
COc1ccccc1NC(=O)c1ccc([N+](=O)[O-])o1	DT40 TDP1 no CPT 16.4µM, DT40 TDP1 CPT 13µM (no result: TDP1 inh, KAT2A inh)
CCOC(=O)C1=C(N)Oc2c(c(=O)[nH]c3ccccc23)C1c1ccccc1 (configuration not stated)	DT40 TDP1 no CPT 13µM, DT40 TDP1 CPT 23µM
COc1ccc2c(c1)OC(C)(C)C(c1ccccc1)C2c1ccc(OCCN2CCCC2)cc1 (configuration not stated)	DT40 TDP1 no CPT 27µM, DT40 TDP1 CPT 21µM (no result: TDP1 inh, PLK1 PBD inh)
O=C(Nc1ccccc1Cl)c1cc(C2CCCCN2C(=O)c2cccs2)on1 (configuration not stated)	DT40 TDP1 no CPT inconclusive, DT40 TDP1 CPT 29µM (no result: VDR inh, TDP1 inh, KAT2A inh)
COc1ccccc1CCNC(=O)Cc1c(C)c2cc3c(C)coc3cc2oc1=O	DT40 TDP1 no CPT inconclusive, DT40 TDP1 CPT inconclusive (no result: PLK1 PBD inh)
CCN(CC)S(=O)(=O)c1ccc(N2CCCCC2)c(NC(=O)C2CCN(C(=O)c3ccc(F)cc3)CC2)c1	DT40 TDP1 no CPT 23.1µM, DT40 TDP1 CPT inconclusive (no result: TDP1 inh)
Oc1ccc(CN2CCCCC2)c2cccnc12	DT40 TDP1 no CPT 5.2µM, DT40 TDP1 CPT 5.2µM
N#Cc1cccc(-c2cc(NCc3ccccc3)ncn2)c1	DT40 TDP1 no CPT inconclusive, DT40 TDP1 CPT inconclusive (no result: TDP1 inh, PLK1 PBD inh)
CCn1ccnc1CNC(=O)c1ccc2oc(C(C)C)nc2c1	none
Cc1csc2nc(COC(=O)c3ccccc3NC(=O)c3cccc(Br)c3)cc(=O)n12	DT40 TDP1 no CPT 8.2µM, DT40 TDP1 CPT 18.4µM (no result: PLK1 PBD inh)
COc1ccc(NC(=O)C2(c3cccs3)CCOCC2)cc1	none
COc1cccc(NC(=O)c2cc3c(=O)n(Cc4cccnc4)ccc3nc2C)c1	none (no result: PLK1 PBD inh)
O=[N+]([O-])c1ccccc1Oc1ccc(S(=O)(=O)N2CCOCC2)cc1	DT40 TDP1 no CPT 21µM, DT40 TDP1 CPT inconclusive
CC[n+]1ccc2cc(OC)c(OC)cc2c1Cc1ccc(OC)c(OC)c1	KAT2A inh inconclusive, PLK1 PBD inh inconclusive, DT40 TDP1 no CPT inconclusive, DT40 TDP1 CPT inconclusive
CCN(CC(=O)Nc1c(F)cccc1F)C(=O)CCSc1ccc(F)cc1	PLK1 PBD inh inconclusive
